Assay [1] is described as follows: inhibitors of TNFa-induced NFkB p65 translocation, primary screen, imaging, HUVEC, MLSMR starter and 10KST1 sets (AID 438;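 active means inhibition above 20% together with a positive visual image hit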;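 further: compound added about 3h40 before a 20 min TNFalpha stimulation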;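 on inhibition: signal is the nuclear over cytoplasmic p65 intensity ratio per well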). To be noted: HUVEC TNFa-induced p65 nuclear translocation; cell count: measured here: nuclei count (cytotoxicity indicator), at 2.08 µM; inhibition: at 2 µM, stronger effect = higher value, 0% TNFa-plus-vehicle, 100% no-TNFa wells.
Assay [2] is described as follows: reduction of polyQ htt aggregates in cells – imaging, exon1htt(103Q)mCFP cells, high-content imaging, primary screen (AID 483;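 active means visual image review flags a hit and inhibition of aggregation exceeds 20%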;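 further: compound exposure lasted 3 days before fixation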;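 on nuclei count: percent of the per-plate median nuclei count of sample wells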). Particulars: exon1htt(103Q)mCFP cell line, aggregate imaging, at 2 µM; inhibition of aggregation: stronger effect = higher value; nuclei count: measured here: cell count, toxicity.
The nature of assay [3]: endothelial E-selectin expression blockers – imaging, HUVEC, immunofluorescence, MLSMR starter and 10KST1 sets, primary screen (AID 487;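 active means visually confirmed hit in the image check and inhibition above 20%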;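 on inhibition: signal is fraction of cell area covered by stained E-selectin grains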;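 on nuclei count: 100% = median nuclei count of all wells on the same plate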). Particulars: HUVEC TNFalpha-induced E-selectin immunofluorescence imaging, at 2 µM; inhibition: stronger effect = higher value; nuclei count: measured here: cell number, toxicity.
Assay [4] concerns the target Voltage-gated potassium channel subunit beta-2 (Rattus norvegicus) (UniProt P62483). The experiment in a line: inhibitors of rat Kvbeta2 reductase activity – biochemical, NADPH fluorescence, primary screen (AID 622;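 active means fluorescence slope higher than the sample average by over 3 SD, cut at about -0.22 in these data, passing the limit was not always enough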;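 further: slope of raw intensity against log time taken from 70 to 1610 s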). To be noted: recombinant KvBeta, 4-cyanobenzaldehyde reduction, at 10 µM, stronger effect = higher value.
The target is the same in assay [5]. In words: enhancers of rat Kvbeta2 NADPH turnover – biochemical, NADPH fluorescence, primary screen (AID 623;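 active means NADPH fluorescence slope more negative than the mean of all samples by about 3 SD, 99.7% confidence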;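 further: fluorescence intensity change per second fitted from 20 to 320 s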). To be noted: Recombinant KvBeta, NADPH fluorescence decrease slope, 10 min; at 10 µM; stronger effect = lower value.
The target of assay [6] is Alpha-2C adrenergic receptor (Homo sapiens) (UniProt P18825). In words: compounds altering alpha2C-coupled GIRK flux – cell-based, HEK293 alpha2C/GIRK1/2, thallium flux, primary screen (AID 624;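 active means fluorescence slope after compound addition differing from the mean of all screened samples at 99.7% confidence, in either direction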;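 further: slope of fluorescence ratio to pre-addition baseline per second over 15 to 24 s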). Particulars: thallium flux BTC fluorescence, at 10 µM, actives lie on both sides.
Alpha-2C adrenergic receptor (Homo sapiens), sequence (P18825 whole entry, looked up): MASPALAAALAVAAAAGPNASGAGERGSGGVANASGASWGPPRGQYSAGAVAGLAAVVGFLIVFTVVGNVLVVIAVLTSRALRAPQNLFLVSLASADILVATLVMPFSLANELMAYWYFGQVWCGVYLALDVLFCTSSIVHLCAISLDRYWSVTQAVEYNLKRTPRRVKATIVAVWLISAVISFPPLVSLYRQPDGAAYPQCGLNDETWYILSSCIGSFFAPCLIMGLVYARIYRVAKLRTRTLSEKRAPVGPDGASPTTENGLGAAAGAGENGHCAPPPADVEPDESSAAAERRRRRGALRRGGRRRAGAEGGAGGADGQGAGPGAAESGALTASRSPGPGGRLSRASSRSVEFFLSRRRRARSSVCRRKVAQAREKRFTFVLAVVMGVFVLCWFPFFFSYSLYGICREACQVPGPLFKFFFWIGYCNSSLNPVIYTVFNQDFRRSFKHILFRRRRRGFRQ
Assay [7] is described as follows: blockers of RIG-like receptor reporter activation – cell-based, Sendai virus stimulus, luciferase, 10K MLSCN set, TLR/RLR signaling modifier project, primary screen (AID 602276;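 active means inhibition at or above 50% at 10 µM; inactive means inhibition below 50%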;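 further: firefly luciferase from ISG56 promoter only with Renilla not read in this screen; 0% = Sendai virus plus DMSO and 100% = medium plus DMSO without virus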). Particulars: HEK293 RL24 IRF3 luciferase reporter, at 10 µM, stronger effect = higher value. Background: A reporter such as luciferase makes a cellular process visible.
The nature of assay [8]: TLR3 IRF3 reporter activation blockers – cell-based, poly I:C stimulus, luciferase, 10K MLSCN set, primary screen (AID 602277). To be noted: HEK293-TLR3 RL24 IRF3 luciferase reporter, at 10 µM, stronger effect = higher value.

Activity calls are given as the source filed them.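 How the source made its calls, unless noted: active means inhibition of the reporter signal at or above 50%; inactive means inhibition below 50%.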

The inhibition is the drop in the measured response relative to a control, in per cent.

Voltage-gated potassium channel subunit beta-2 (Rattus norvegicus), sequence (P62483 whole entry, looked up): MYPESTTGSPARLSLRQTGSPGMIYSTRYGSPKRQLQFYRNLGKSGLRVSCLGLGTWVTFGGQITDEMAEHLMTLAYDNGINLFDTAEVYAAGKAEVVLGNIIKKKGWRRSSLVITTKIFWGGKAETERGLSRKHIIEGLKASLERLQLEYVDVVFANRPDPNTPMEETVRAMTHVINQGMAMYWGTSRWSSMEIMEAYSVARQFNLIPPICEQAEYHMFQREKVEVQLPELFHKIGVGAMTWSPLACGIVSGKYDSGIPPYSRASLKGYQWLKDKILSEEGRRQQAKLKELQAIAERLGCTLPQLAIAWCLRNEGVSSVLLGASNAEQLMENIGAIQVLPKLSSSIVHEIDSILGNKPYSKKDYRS

Take `COc1ccccc1S(=O)(=O)Cc1ccc(C(=O)NCCN2CCCCCC2)o1`: in assay [1], the cell count came out at 522. Moreover, the inhibition is 13.4% (inactive) in assay [1], 9% (inactive) in assay [3], 11% (inactive) in assay [7] and 39.3% (inactive) in assay [8]. In assay [2], the inhibition of aggregation was 15.2% (inactive). Moreover, the nuclei count in assay [2] turned out to be 91.6%; in assay [3], 81.1%. The fluorescence slope in assay [4] is -0.588 (inactive). In addition, the NADPH fluorescence slope in assay [5] is -3.5e-05 (inactive). Besides, the slope in assay [6] was 0.00667 (inactive).
Regarding `O=C(NC1CCCCC1)c1ccc(S(=O)(=O)N2CCCCC2)cc1`, the cell count in assay [1] is 392. Further, the inhibition in assay [1] is 2.1% (inactive); in assay [3], -49.2% (inactive); in assay [7], -18.3% (inactive); in assay [8], -7.9% (inactive). The inhibition of aggregation in assay [2] was 5.8% (inactive). Besides, the figures for the nuclei count in assay [2] and in assay [3] were 96.4% and 119%, respectively. In addition, the fluorescence slope in assay [4] was -0.588 (inactive). The NADPH fluorescence slope in assay [5] was 1.4e-05 (inactive). For the same molecule, the slope in assay [6] is 0.00499 (inactive).
As for `Cc1cccc(-n2c(=O)cc(N3CCN(c4ccc(F)cc4)CC3)[nH]c2=O)c1`, the cell count in assay [1] worked out at 605. Also, the inhibition in assay [1] was 0% (inactive); in assay [3], 15.8% (inactive); in assay [7], -5.09% (inactive); in assay [8], -5.41% (inactive). In addition, the inhibition of aggregation in assay [2] was 15.8% (inactive). In addition, the nuclei count in assay [2] worked out at 50.1%; in assay [3], 83.6%. Moreover, in assay [4], the fluorescence slope is -0.448 (inactive). Also, the NADPH fluorescence slope in assay [5] is -2.5e-05 (inactive). In assay [6], the slope is 0.00544 (inactive).
Regarding `COc1cc(S(=O)(=O)N2CCC(N3CCCCC3)CC2)ccc1-n1cnnn1`, the cell count in assay [1] stood at 351. Further, the inhibition in assay [1] was 6.9% (inactive); in assay [3], -20.4% (inactive); in assay [7] it was -9.28% (inactive); in assay [8], 3.24% (inactive). The inhibition of aggregation in assay [2] is 14.1% (inactive). Moreover, the nuclei count in assay [2] is 89.1%; in assay [3] it was 102%. For the same molecule, in assay [4], the fluorescence slope is -0.593 (inactive). The NADPH fluorescence slope in assay [5] was -7.9e-06 (inactive). The slope in assay [6] is 0.00492 (inactive).
For the molecule `Cc1cccc(N2C(=O)CC(N3CCN(C(=O)c4ccccc4)CC3)C2=O)c1` (stereo not drawn), in assay [1], the cell count was 408. Moreover, the inhibition in assay [1] is 19.1% (inactive); in assay [3] it was -12.6% (inactive); in assay [7] it was 10.6% (inactive); in assay [8] it was 16.7% (inactive). Besides, the inhibition of aggregation in assay [2] is 1.1% (inactive). Moreover, the nuclei count in assay [2] is 106%; in assay [3] it was 118%. Further, the fluorescence slope in assay [4] was -0.412 (inactive). In assay [5], the NADPH fluorescence slope was -0.000104 (inactive). Also, the slope in assay [6] is 0.00671 (inactive).
On to `COc1ccc(-c2ccc(-c3noc(-c4ccccc4)n3)c(OC)n2)cc1`, for which, in assay [1], the cell count is 359. Also, the inhibition in assay [1] is 1.8% (inactive); in assay [3], 5% (inactive); in assay [7] it was -7.23% (inactive); in assay [8], -29.4% (inactive). Further, in assay [2], the inhibition of aggregation is -12.7% (inactive). The nuclei count in assay [2] was 84.2%; in assay [3] it was 88.8%. Besides, the fluorescence slope in assay [4] is -0.0356 (inactive). Moreover, the NADPH fluorescence slope in assay [5] is -4.5e-06 (inactive). Also, the slope in assay [6] was 0.0074 (inactive).
As to `O=C(NC1CCN(Cc2ccccc2)CC1)C1CCN(S(=O)(=O)c2cccc3cccnc23)CC1`, the cell count in assay [1] worked out at 526. The inhibition in assay [1] is -11.6% (inactive); in assay [3] it was -4.4% (inactive); in assay [7], -12.5% (inactive); in assay [8] it was 8.2% (inactive). Besides, in assay [2], the inhibition of aggregation was 7.8% (inactive). The nuclei count came to 83.4% in assay [2] and 99.2% in assay [3]. Besides, the fluorescence slope in assay [4] was -0.561 (inactive). For the same molecule, the NADPH fluorescence slope in assay [5] is 7.4e-08 (inactive). In assay [6], the slope was 0.00666 (inactive).
For `CCOc1cccc(C(=O)N2CCCCC2c2cccnc2)c1` (stereo not drawn), the cell count in assay [1] is 269. The inhibition in assay [1] was -0.4% (inactive); in assay [3], -148% (inactive); in assay [7], 9.72% (inactive); in assay [8], 19.7% (inactive). In addition, the inhibition of aggregation in assay [2] is -24.6% (inactive). The figures for the nuclei count in assay [2] and in assay [3] were 95.1% and 101%, respectively. The fluorescence slope in assay [4] is -0.526 (inactive). The NADPH fluorescence slope in assay [5] is -4.2e-05 (inactive). The slope in assay [6] is 0.00421 (inactive).

These data come from PubChem BioAssay.
